Only some compounds are listed: those with a hit (about 5.4% of all), similar ones and a draw of the others.
SKKanGAS inh: SKKanGAS growth inhibition. S. pyogenes SKKanGAS, kanamycin growth, BacTiter-Glo, 6 h. inhibition, % at 7.5 µM. actives 1.3% (n = 300,000). AID 1662;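 active = mean replicate score, as percent of positive control median, at least 50; inconclusive = mean below 50 but one replicate at or above 50; inactive = mean and every replicate below 50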;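 also: strain carries kanamycin resistance gene driven by streptokinase promoter and grows in 40 µg/ml kanamycin; loss of luminescence reflects streptokinase promoter inhibition or plain growth inhibition; 0% = median of DMSO wells and 100% = positive control at its reference dose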
Calb FLC: affects C. albicans growth with fluconazole | C. albicans CaCi-2 (fluconazole-resistant clinical isolate) + fluconazole, Alamar Blue growth, 48 h | growth inhibition, % (no concentration beside the values) | actives 0.57% (n = 300,000) | AID 1979;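 active = growth inhibition above about 58% in most replicates, limit read from the data, passing the limit was not always enough; inconclusive = exactly half the replicates above a set limit; inactive = most replicates below a set limit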;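 also: all wells also contain fluconazole at 8 µg/ml as a sub-toxic cotreatment; 0% = median of DMSO wells and 100% = median of geldanamycin control wells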
MPTP inh: permeability transition pore inhibition | isolated mouse mitochondria, Ca2+ swelling absorbance, 30 min | inhibition, % at 10 µM | actives 1.4% (n = 360,000) | AID 602449;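 active = inhibition of 50% or more, scaled per plate between neutral and stimulator controls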;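 also: 0% = DMSO wells given calcium and 100% = 1 mM EGTA wells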
CSC inhib: blocks cancer stem cells. cancer stem cell-like cells viability, luminescence. inhibition, % at 7.5 µM. actives 1.1% (n = 300,000). AID 2717; in the data active = inhibition above about 75%; inconclusive = no clear call, values can overlap the other calls; tested in HMLE shEcad cells
Beta apoptosis: beta cell apoptosis inhibition | INS-1E cytokine-induced death, ATP luminescence, 48 h; percent of positive-control rescue, neutral wells zero | protection from apoptosis, % (concentration not given with the values) | actives 0.8% (n = 300,000);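 active = Every replicate reaches about 75%, or at least half do and their mean reaches it too, limit read from the data; inconclusive = At least half of replicates reach the limit but their mean does not; inactive = Under half of replicates reach the limit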;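 also: 0% = cytokine-treated negative control wells and 100% = positive control rescue; higher means more ATP so stronger rescue from cytokine killing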
Mdm2 MdmX PPI: inhibitors of human Mdm2/MdmX interaction; inhibition, % at 8 µM; AID 485346; actives 3% (n = 330,000); SaOS-2 split-luciferase Mdm2/MdmX complementation, luminescence; O15151+Q00987;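 active = inhibition of at least 50% at 8 µM in the primary screen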
Target sequence (O15151 whole entry, looked up): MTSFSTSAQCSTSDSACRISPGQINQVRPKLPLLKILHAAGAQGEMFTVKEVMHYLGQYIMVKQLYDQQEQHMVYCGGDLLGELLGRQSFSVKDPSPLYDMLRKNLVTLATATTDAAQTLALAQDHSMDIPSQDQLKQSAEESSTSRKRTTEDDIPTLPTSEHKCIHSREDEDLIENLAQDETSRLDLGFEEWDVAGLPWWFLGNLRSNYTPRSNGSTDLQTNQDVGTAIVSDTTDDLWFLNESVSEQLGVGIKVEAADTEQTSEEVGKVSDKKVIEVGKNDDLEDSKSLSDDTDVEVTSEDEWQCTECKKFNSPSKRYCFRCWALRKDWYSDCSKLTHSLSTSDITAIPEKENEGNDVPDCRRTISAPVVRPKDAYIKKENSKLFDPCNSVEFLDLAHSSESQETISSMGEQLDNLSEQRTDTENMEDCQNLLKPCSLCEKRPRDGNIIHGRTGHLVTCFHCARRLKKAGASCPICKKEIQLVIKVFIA
Target sequence (Q00987 whole entry, looked up): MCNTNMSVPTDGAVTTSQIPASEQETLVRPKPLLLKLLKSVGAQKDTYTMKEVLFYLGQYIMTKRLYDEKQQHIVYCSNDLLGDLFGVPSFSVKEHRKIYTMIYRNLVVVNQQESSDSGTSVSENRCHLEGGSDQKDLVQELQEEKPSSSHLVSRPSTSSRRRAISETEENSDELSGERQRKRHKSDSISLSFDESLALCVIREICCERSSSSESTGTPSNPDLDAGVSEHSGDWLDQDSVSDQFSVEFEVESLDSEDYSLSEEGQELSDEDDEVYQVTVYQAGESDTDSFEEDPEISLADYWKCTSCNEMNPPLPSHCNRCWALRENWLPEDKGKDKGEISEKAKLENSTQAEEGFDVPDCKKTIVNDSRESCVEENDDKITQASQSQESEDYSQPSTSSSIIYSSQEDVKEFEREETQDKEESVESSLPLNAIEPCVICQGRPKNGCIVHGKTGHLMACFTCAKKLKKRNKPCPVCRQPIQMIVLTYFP
The depositor's hits bear a star; ? = inconclusive; nt = not tested or not shown.

SMILES	SKKanGAS inh	Calb FLC	MPTP inh	CSC inhib	Beta apoptosis	Mdm2 MdmX PPI
CCc1c(C)nc2cc(-c3ccc(OC)c(OC)c3)nn2c1NCC1CC1	1	8	22	59	nt	28
Cc1nn(Cc2ccc(Cl)c(Cl)c2)c(C)c1NC(=O)c1cc(-c2ccc3c(c2)OCO3)on1	34	-12	6	81*	19	34
CC(C)C(=O)Nc1ccc(N2CCN(C(=O)c3cccs3)CC2)cc1	0	47	0	2	0	3
COC(=O)/C=C1/SC(=NC(=O)c2ccccc2)NC1=O	7	11	-1	7	-7	-4
COc1ccc(NS(=O)(=O)c2cc(NC(=O)c3ccc(=O)[nH]n3)ccc2N2CCOCC2)cc1	nt	nt	0	nt	3	-15
CCOc1ccc(C(=O)NC(=S)Nc2ccccc2N2CCOCC2)cc1Br	6	0	2	101*	-7	28
S=c1[nH]nc(C2CCCCC2)n1/N=C/c1cccc(Cl)c1Cl	59*	-6	0	55	2	12
CC(C)(C)c1ccc(-n2ncc3c2CCCC3NC(=O)C2(C(N)=O)CC2)cc1 (configuration not stated)	-2	-9	49	20	78*	15
O=[N+]([O-])c1ccc(S(=O)(=O)Nc2ccc(-c3csc(-c4ccccc4)n3)cc2)cc1	66*	42	nt	100*	9	38
Cc1ccc(Cc2cnc(N3C(=N)SC(C)C3=O)s2)cc1 (configuration not stated)	90*	82*	-1	43	8	10
NC(=O)CC(NC(=O)c1ccccc1)c1ccc(NC2CCN(Cc3ccccc3)CC2)c([N+](=O)[O-])c1 (configuration not stated)	-2	-3	-2	-2	-2	-16
COC(=O)[C@@H]1CCCN1Cc1nc(Cc2ccccc2F)no1	-3	92*	1	-20	-16	-3
O=C(O)CNC(=O)/C=C/c1ccc(Cl)cc1Cl	14	-6	-2	-2	5	29
C#CCOCCOCCOCCNc1nc(N2CCN(C(=O)CCCCCCCCCCNC(=O)[C@H]([C@@H](C)CC)n3cc(CCCCN=C(N)N)nn3)CC2)nc(N2CCN(C(=O)CCCCCCCCCCNC(=O)[C@H]([C@@H](C)CC)n3cc(CCCCN=C(N)N)nn3)CC2)n1	nt	nt	nt	-6	99*	-24
Cc1ccccc1Nc1nc(N)nc(CSc2nc3ccccc3c(=O)n2CCCO)n1	9	?	-1	-10	-8	18
CSc1ccccc1NC(=O)CN(C)C(=O)C(C)SCc1nc2sc(C)c(C)c2c(=O)[nH]1 (configuration not stated)	nt	nt	-1	nt	nt	nt
O=C(Nc1ccc(F)cc1)c1cccc(NC(=O)C2C3CC4OC(=O)C2C4C3)c1 (configuration not stated)	3	5	3	4	1	10
NC(=O)NC(=O)COC(=O)c1sc2ccccc2c1Cl	-26	0	2	-5	7	8
O=C(Cc1ccccc1)NC(C(=O)O)C(O)c1ccc([N+](=O)[O-])cc1 (configuration not stated)	3	-7	1	-1	-3	3
O=C1c2ccccc2CC1(Cc1ccccc1)Cc1ccccc1	57*	7	0	0	0	23
COc1cc(C2C3=C(CC(C)(C)CC3=O)Nc3ccccc3N2C(C)=O)cc(OC)c1OC (configuration not stated)	1	11	0	3	1	3
Cn1cc(S(=O)(=O)N2CCC3(CC2)OCCO3)c(=O)n(C)c1=O	1	9	-2	-8	-3	1
COc1ccc(N(C(=O)CCl)C(C(=O)NCCc2ccccc2)c2cccs2)cc1 (configuration not stated)	-5	4	2	111*	-4	nt
c1ccc(-c2nc3ccccn3c2NC2CCCC2)nc1	75*	-3	-1	2	nt	30
Oc1ccc(-c2csc(-c3c[nH]c4ccccc34)n2)c(O)c1	45	-30	28	90*	nt	-29
SMILES	SKKanGAS inh	Calb FLC	MPTP inh	CSC inhib	Beta apoptosis	Mdm2 MdmX PPI
COc1ccc(OCCCC(=O)Nc2nc(-c3ccccn3)cs2)cc1	73*	4	-2	20	6	29
COc1cc(N/N=C/c2ccccc2O)ncn1	12	44	-4	23	88*	43
O=C(c1ccc(C(F)(F)F)cc1)N1CCN(c2ccc(N3CCOCC3)nn2)CC1	0	0	0	29	-3	6
Cc1cc(C)n(-c2nc(NCCO)c3c4c(sc3n2)CCCC4)n1	-4	-5	-2	-3	80*	11
COc1cnc(-c2ccccn2)nc1Sc1ccc(C)cc1	67*	20	-1	-6	92*	43
O=C(COc1cccc(Cl)c1)Nc1ccccc1N1CCCCC1	66*	-6	1	13	-6	-5
O=C(CN(CC1CCCO1)C(=O)CCC(=O)Nc1nccs1)NCc1ccc2c(c1)OCO2 (configuration not stated)	2	-2	2	-6	-7	8

Compound activity: PubChem, several laboratories
